The results in this text go back to PubChem BioAssay (NCATS).

Structures are written as SMILES. A number with no mark means an inactive call. Inconclusive results are not listed. Active and inactive are the calls of the source. Unless noted, calls follow the shape of the dose curve; as a rule, active = well fitted curve in the direction sought with a large enough effect; inconclusive = small, poorly fitted or top-dose-only effect, or another doubt; inactive = no such curve, though single readings can be large or run the other way.

Test [1] deals with Nuclear receptor subfamily 1 group I member 3 (Homo sapiens) (UniProt Q14994). In words: Primary qHTS for antagonist of constitutive androstane receptor (CAR) against the NCATS DSHEA and TCM libraries (AID 1794836). Also: potency is read from the fitted curve at half-maximal effect.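 As to activity change, negative = inhibition: HepG2 cells stably expressing hCAR with CYP2B6 luciferase reporter stimulated by CITCO; series mostly up to about 40 µM.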 In a few lines:
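HepG2-CYP2B6-hCAR cells, attached 5 h, given compounds plus CITCO agonist […], incubated 24 h at 37 C. Luciferase luminescence read, multiplexed with CellTiter-Fluor viability (Ex/Em 405/540 nm).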
Background: qHTS replaces the single test concentration by a dilution series.

Test [2] can be described thus: HepG2 viability counterscreen (readout 2: ATP content) against the NCATS DSHEA and TCM libraries (AID 1794840).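 Also: HepG2 cells exposed to substances for about 24 h; 0% is about no effect.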 The method, boiled down:
(§1)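 Readout 1: cellular protease activity, GF-AFC substrate (25 uM final, 30 min, fluorescence 380/510 nm). Readout 2: ATP content by CellTiter-Glo luminescence after 30 min at RT. Both follow ~24 h exposure of HepG2 cells (1,000/well) to substances.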

A short description of test [3]: HepG2 viability counterscreen (readout 1: protease activity) against the NCATS DSHEA and TCM libraries (AID 1794841).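 Also: cells exposed to compounds for about 24 h before the protease read; 0% is about no effect.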 The method, boiled down:
as §1

The nature of test [4]: KB-3-1 P-gp reporter qHTS against the NCATS DSHEA and TCM libraries (AID 1919975). Also: 0% is about no effect. The method, boiled down:
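Cell viability by CellTiter-Glo luminescence following ~72 h compound exposure (concentration-response). Uses parental, non-P-gp-overexpressing KB-3-1 line, 500 cells/well in DMEM/10% FBS, attached ~4 h before dosing.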

Test [5] can be described thus: KB-8-5-11 P-gp reporter qHTS against the NCATS DSHEA and TCM libraries (AID 1919977). Also: 0% is about no effect. In a few lines: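 CellTiter-Glo luminescence measured viability after ~72 h exposure (37C, 5% CO2) of KB-8-5-11 cervical adenocarcinoma cells overexpressing P-gp. Colchicine was omitted during assay. Substances were tested as titrations.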
Test [6] can be described thus: qHTS Counterscreen for compound interference against the NCATS DSHEA and TCM libraries (AID 1919978).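 Also: compounds preincubated with 1 µM D-luciferin or buffer before detection reagent; % of control where 0% means no effect.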 The settings on record: firefly luciferase detection reagent interference, luminescence. In a few lines: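 With 1 uM D-luciferin or phosphate buffer only, compounds at final 19.5 nM–39.8 uM were incubated for 15 min at room temperature. Luciferase detection reagent was then added, and luminescence was measured after a further 30 min at room temperature.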

A short description of test [7]: Dual reporter qHTS for agonist of Pregnane X Receptor (hPXR) against the NCATS DSHEA and TCM libraries: Fluorescence readout (AID 1920058). Also: 0% is about no effect. In a few lines: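 In this qHTS counter-read, reporter-bearing HepG2 cells in charcoal-stripped serum received substances for approximately 24 h before viability was assessed fluorometrically with CellTiter-Fluor.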
Test [8] addresses Nuclear receptor subfamily 1 group I member 2 (Homo sapiens) (UniProt O75469). In words: Dual reporter qHTS for antagonist of Pregnane X Receptor (hPXR) against the NCATS DSHEA and TCM libraries: Luminescence Readout (AID 1920060).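 Also: HepG2 cells carrying hPXR luciferase reporter stimulated with rifampicin at 2 µM; 0% is about no effect.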 The method, boiled down: (§2)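 hPXR-Luc HepG2 cells exposed 24 h at 37 C to compounds with 2 uM rifampicin in antagonist mode; luciferase luminescence measured by ONE-Glo, with CellTiter-Fluor viability read beforehand.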

Test [9] in a line: Dual reporter qHTS for antagonist of Pregnane X Receptor (hPXR) against the NCATS DSHEA and TCM libraries: Fluorescence Readout (AID 1920061). Also: 0% is about no effect. The method, boiled down:
as §2

In test [10] the target is Peroxisome proliferator-activated receptor delta (Homo sapiens) (UniProt Q03181). In words: qHTS assay for small molecule agonists of peroxisome proliferator-activated receptor delta signaling (AID 588534; calls by dose curve;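 also: 0% = DMSO basal wells and 100% = positive control agonist at 10 µM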). In a few lines:
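EC50 and efficacy values derive from Hill fits of a concentration series in a beta-lactamase reporter cell assay. Exposure is 18 hrs at 37 C, with CCF4 fluorescence as the readout.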

Sequence of Nuclear receptor subfamily 1 group I member 2 (Homo sapiens) (O75469 whole entry, looked up): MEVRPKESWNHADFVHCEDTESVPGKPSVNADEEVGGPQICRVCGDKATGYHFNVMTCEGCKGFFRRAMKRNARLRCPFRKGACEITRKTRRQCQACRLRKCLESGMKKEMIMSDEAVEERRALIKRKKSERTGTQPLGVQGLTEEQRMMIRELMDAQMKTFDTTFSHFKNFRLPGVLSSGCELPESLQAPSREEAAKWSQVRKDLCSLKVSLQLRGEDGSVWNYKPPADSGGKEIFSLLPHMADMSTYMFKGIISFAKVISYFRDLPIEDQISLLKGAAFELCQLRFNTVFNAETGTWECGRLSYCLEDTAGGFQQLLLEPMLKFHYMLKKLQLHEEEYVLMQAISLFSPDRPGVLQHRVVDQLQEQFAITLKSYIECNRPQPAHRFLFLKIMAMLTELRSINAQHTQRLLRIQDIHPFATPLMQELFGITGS
Sequence of Nuclear receptor subfamily 1 group I member 3 (Homo sapiens) (Q14994 whole entry, looked up): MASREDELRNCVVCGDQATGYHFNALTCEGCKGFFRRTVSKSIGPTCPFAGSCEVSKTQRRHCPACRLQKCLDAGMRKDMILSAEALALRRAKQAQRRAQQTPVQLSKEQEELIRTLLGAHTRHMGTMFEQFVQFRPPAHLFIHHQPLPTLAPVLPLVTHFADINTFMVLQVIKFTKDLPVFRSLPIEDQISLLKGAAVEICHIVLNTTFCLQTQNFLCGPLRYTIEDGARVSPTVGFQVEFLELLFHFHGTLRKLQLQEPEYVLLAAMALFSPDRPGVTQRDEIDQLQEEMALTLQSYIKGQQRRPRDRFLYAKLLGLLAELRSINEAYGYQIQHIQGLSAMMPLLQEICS
Sequence of Peroxisome proliferator-activated receptor delta (Homo sapiens) (Q03181 whole entry, looked up): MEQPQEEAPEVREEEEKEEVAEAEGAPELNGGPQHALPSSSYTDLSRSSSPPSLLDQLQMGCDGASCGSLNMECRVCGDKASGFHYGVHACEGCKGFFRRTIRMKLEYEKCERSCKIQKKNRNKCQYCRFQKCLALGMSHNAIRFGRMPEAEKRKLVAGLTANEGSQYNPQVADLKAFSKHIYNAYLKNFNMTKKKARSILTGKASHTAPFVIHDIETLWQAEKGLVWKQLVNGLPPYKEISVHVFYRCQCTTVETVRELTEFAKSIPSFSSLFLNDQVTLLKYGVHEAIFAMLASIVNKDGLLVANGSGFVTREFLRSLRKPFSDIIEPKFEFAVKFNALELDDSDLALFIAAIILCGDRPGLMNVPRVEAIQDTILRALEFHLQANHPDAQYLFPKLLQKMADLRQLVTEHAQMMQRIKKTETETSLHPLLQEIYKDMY

Regarding `COc1cc2c(cc1O)CC1NCCc3cc(OC)c(OC)c-2c31` (stereo not given), the Potency entry in [1] and in test [5] was “inactive” throughout. Moreover, the compound was called inactive in test [2], in [3], in [4], in [7], in test [8] and in test [9]. Further, the max response in [6] was -2.18%.
For the compound `CC(C)(O)[C@@H]1CC[C@](C)([C@@H]2[C@H](O)C[C@]3(C)C4C[C@@H](O[C@H]5O[C@@H](CO)[C@H](O)[C@@H](O)[C@@H]5O)C5C(C)(C)[C@H](O[C@H]6OC[C@H](O)[C@@H](O)[C@@H]6O)CC[C@]56CC46CC[C@@]23C)O1` (stereo not given in full), in [1], the Potency result is “inactive”.
With `Oc1cc(O)c2c(c1)O[C@@H](c1cc(O)c(O)c(O)c1)[C@H](O)C2`, in test [1], the Potency result was “inactive”.
With `CCCCCCCCCCCCCCCCCCCC(=O)O`, the Potency entry in [1] and in [5] was “inactive” each time. In addition, the result in test [2], in test [3], in test [4], in [7], in test [8] and in [9] was inactive. In [6], the max response is 0.104%.
As to `CC(C)=CCC[C@](C)(O[C@@H]1O[C@H](CO)[C@@H](O)[C@H](O)[C@H]1O)[C@H]1CC[C@]2(C)[C@@H]1[C@H](O)C[C@@H]1[C@@]3(C)CC[C@H](O)C(C)(C)[C@@H]3[C@@H](O[C@@H]3O[C@H](CO)[C@@H](O)[C@H](O)[C@H]3O)C[C@]12C`, in test [1], the Potency result is “inactive”.
In the case of `C=C1C[C@@]23CC[C@H]4[C@@](C)(CCC[C@@]4(C)C(=O)O[C@@H]4O[C@H](CO)[C@@H](O)[C@H](O)[C@H]4O)[C@@H]2CC[C@]1(O[C@@H]1O[C@H](CO)[C@@H](O)[C@H](O[C@@H]2O[C@H](CO)[C@@H](O)[C@H](O)[C@H]2O)[C@H]1O[C@@H]1O[C@@H](C)[C@H](O)[C@@H](O)[C@H]1O)C3`, the Potency result in test [1] was “inactive”.
Take `O=C(O[C@@H]1Cc2c(O)cc(O)cc2O[C@@H]1c1ccc(O)c(O)c1)c1cc(O)c(O)c(O)c1`: the Potency result in test [1] was “inactive”.
For `O=c1cc(-c2ccc(O)cc2)oc2cc(O[C@H]3OC(CO)C(O)C(O)C3O)cc(O)c12` (stereo not given in full), the Potency result in test [1] is “inactive”.
As to `COc1cc2c(cc1O)C[C@H]1c3c(cc(OC)c(O)c3-2)CCN1C`, in test [1], the Potency entry is “inactive”. In addition, the result in test [2], in [3], in test [4], in test [7] and in test [8] was inactive. Also, the max response in test [6] was -3.09%.
Turning to `CC(C)=CCC[C@](C)(O[C@@H]1O[C@H](CO[C@@H]2O[C@H](CO)[C@@H](O)[C@H](O)[C@H]2O)[C@@H](O)[C@H](O)[C@H]1O)C1CC[C@]2(C)[C@@H]1[C@H](O)CC1[C@@]3(C)CC[C@H](O[C@@H]4O[C@H](CO)[C@@H](O)[C@H](O)[C@H]4O[C@@H]4O[C@H](CO)[C@@H](O)[C@H](O)[C@H]4O)C(C)(C)[C@@H]3CC[C@]12C` (stereo not given in full), the activity change, negative = inhibition in test [1] is -31.6% [at 8.32 µM].
On to `O=c1cc(-c2ccc(O)c(O)c2)oc2cc(O[C@@H]3O[C@@H](CO)[C@@H](O)[C@@H](O)[C@H]3O)cc(O)c12`, for which the Potency result in [1] and in test [5] was “inactive” each time.
Consider `CC[C@@H]1CN2CC[C@]3(C(=O)Nc4ccccc43)[C@@H]2C[C@@H]1/C(=C\OC)C(=O)OC`, for which, in test [1], the Potency is 3.98 µM (active). Moreover, the outcome in test [2], in test [3], in test [4], in test [7], in [8] and in test [9] was inactive. Further, the Potency entry in test [5] is “inactive”. Besides, the max response in [6] was -3.13%.
With `C=C1C[C@@]23CC[C@H]4[C@](C)(CCC[C@]4(C)C(=O)O[C@@H]4O[C@H](CO)[C@@H](O)[C@H](O)[C@H]4O)[C@@H]2CC[C@]1(O[C@H]1O[C@@H](CO)[C@H](O)[C@@H](O)[C@@H]1O)C3`, the Potency result in test [1] and in test [5] was “inactive” throughout.
For the compound `C=C(C)C1CC=C(C)C(O)C1` (stereo not given), the call in test [10] was inactive. In addition, the Potency entry in test [1] and in test [5] was “inactive” throughout.
Regarding `O=C(O)[C@H]1O[C@@H](Oc2c(-c3ccc(O)c(O)c3)oc3cc(O)cc(O)c3c2=O)[C@H](O)[C@@H](O)[C@@H]1O`, the Potency result in test [1] and in test [5] was “inactive” each time.
For `C[C@@H]1CC[C@]2(C)CC[C@]3(C)C(=CC(=O)C4[C@@]5(C)CC[C@@H](O)[C@](C)(C(=O)O)C5CC[C@]43C)C2[C@H]1C` (stereo not given in full), the Potency result in test [1] and in test [5] was “inactive” in each case.
Consider `CCCCCCCC/C=C/CCCCCCCCCC(=O)O`, for which the Potency entry in test [1] and in test [5] was “inactive” each time.
Regarding `O=C(/C=C/c1ccc(O)c(O)c1)O[C@@H]1CC(O)(C(=O)O)C[C@@H](OC(=O)/C=C/c2ccc(O)c(O)c2)C1O` (stereo not given in full), the Potency entry in test [1] and in test [5] was “inactive” in each case.
Regarding `CC[C@H](CC[C@@H](C)[C@H]1CCC2C3CCC4C[C@@H](O)CC[C@]4(C)C3CC[C@@]21C)C(C)C` (stereo not given in full), the Potency result in test [1] and in test [5] was “inactive” each time.
Turning to `COc1ccc(/C=C/c2cc(OC)cc(=O)o2)cc1`, the call in test [10] was inactive. Further, in test [1], the Potency result was “inactive”.
As to `CCCCCCCCCCCCCCCCCCCCCC(=O)O`, the Potency result in test [1] and in test [5] was “inactive” each time.
As for `O=S(=O)(O)O`, the compound was classed as inactive in [2], in test [3], in test [4], in test [7], in [8] and in [9]. For the same compound, in [5], the Potency entry was “inactive”. Besides, the max response in test [6] is -1.96%.
With `COC(=O)C1=CO[C@@H](C)[C@H]2CN3CCc4c([nH]c5ccccc45)[C@@H]3C[C@H]12`, the Potency entry in test [1] and in test [5] was “inactive” throughout.
Consider `C[C@@H]1OC(O[C@H]2[C@H](O)[C@@H](O)[C@H](OC[C@H]3O[C@@H](OC(=O)[C@]45CCC(C)(C)C[C@@H]4C4=CCC6[C@@]7(C)CC[C@H](OC8OC[C@H](O)[C@H](O)[C@H]8OC8O[C@@H](C)[C@H](O)[C@@H](O)[C@H]8O)[C@@](C)(CO)C7CC[C@@]6(C)[C@]4(C)CC5)[C@H](O)[C@@H](O)[C@@H]3O)O[C@@H]2CO)[C@H](O)[C@H](O)[C@H]1O` (stereo not given in full), for which the Potency entry in test [1] and in test [5] was “inactive” each time.
In the case of `O=C(OC[C@H]1O[C@@H](OC(=O)c2cc(O)c(O)c(O)c2)[C@H](OC(=O)c2cc(O)c(O)c(O)c2)[C@@H](OC(=O)c2cc(O)c(O)c(O)c2)[C@@H]1OC(=O)c1cc(O)c(O)c(O)c1)c1cc(O)c(O)c(O)c1`, the Potency result in test [1] and in test [5] was “inactive” in each case.
For `CCCCCCCCC/C=C/C(=O)CCc1ccc(O)c(OC)c1`, the Potency entry in test [1] and in test [5] was “inactive” each time.
Consider `CC(C)(O)[C@@H]1CC[C@](C)([C@H]2[C@@H](O)C[C@@]3(C)[C@@H]4C[C@H](O)[C@H]5C(C)(C)[C@@H](O[C@@H]6OC[C@@H](O)[C@H](O)[C@H]6O[C@@H]6O[C@H](CO)[C@@H](O)[C@H](O)[C@H]6O)CC[C@@]56C[C@@]46CC[C@]23C)O1`, for which the Potency entry in [1] and in test [5] was “inactive” each time.
